Results reported in PubChem BioAssay (Tox21).
Results filed as inconclusive are left out. Activity calls are given as the source filed them. Unless noted, calls follow the shape of the dose curve; as a rule, active = well fitted curve in the direction sought with a large enough effect in the repeat runs; inconclusive = weak or mixed curves; inactive = no such curve, though single readings can be large; an effect the other way counts as inactive or inconclusive.

Key:
[1] = qHTS assay to identify small molecule antagonists of the estrogen related receptor (ERR) signaling pathway from Tox21 library - cell viability counter screen (AID 1224834); also: nearly all actives have a fitted effect of over 30% in size
Outline: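 Multiplexed viability counter screen in ERR cells: 17.5 h compound exposure at 37 C, CellTiter-Fluor added, 30 min at 37 C/5% CO2, fluorescence read.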

[2] = biological target: Luciferin 4-monooxygenase (Photinus pyralis) (UniProt P08659); assay: qHTS assay to identify small molecule inhibitors of firefly luciferase (AID 1224835); also: nearly all actives have a fitted effect of over 25% in size
Outline: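 Inhibition of purified Photinus luciferase is measured by luminescence. Substrate levels (D-luciferin, ATP) sit at their KM values. Each compound is tested in a concentration series.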

[3] = qHTS assay to identify small molecule agonists of the constitutive androstane receptor (CAR) signaling pathway - cell viability counter screen (AID 1224836); also: nearly all actives have a fitted effect of over 45% in size
Outline: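 HepG2 cells stably carrying hCAR and a CYP2B6-2.2kb reporter were plated 4 h, then given compounds at 15 concentrations plus PK11195 (final 0.75 uM). After 23 h at 37 C, viability was read by CellTiter-Fluor fluorescence.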

[4] = qHTS assay to identify small molecule antagonists of the constitutive androstane receptor (CAR) signaling pathway - cell viability counter screen (AID 1224837); also: nearly all actives have a fitted effect of over 45% in size
Outline: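 Read-out: CellTiter-Fluor fluorescence after 23 hr at 37 C/5% CO2. Cells: HepG2 double-stable for hCAR and CYP2B6-2.2kb. Compounds tested at 15 concentrations in the presence of CITCO, final concentration 50 nM.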

[5] = biological target: Nuclear receptor subfamily 1 group I member 3 (Homo sapiens) (UniProt Q14994); assay: qHTS assay to identify small molecule antagonists of the constitutive androstane receptor (CAR) signaling pathway (AID 1224838); also: nearly all actives have a fitted effect of over 40% in size
Outline: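 Read-out: ONE-Glo luciferase luminescence after 30 min at room temperature. HepG2-CYP2B6-hCAR double-stable cells, compounds in 15-point titration plus 50 nM CITCO final, 24 h at 37 C/5% CO2.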

[6] = qHTS assay to identify small molecule antagonists of the estrogen related receptor signaling pathway with the pleiotropic PPARgamma coactivator (PGC) from Tox21 10K library - cell viability counter screen (AID 1224840; active = well fitted cell-killing curve with a large enough effect in the repeat runs, not every such curve was filed as active; also: nearly all actives have a fitted effect of over 40% in size)
Outline: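 Fluorescence read-out of CellTiter-Fluor viability reagent, added after cells had been exposed to compound in DMSO for 17.5 h at 37 C; 30 min development at 37 C/5% CO2. Cells: PGC/ERR line, 2,000/well.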

[7] = qHTS assay to identify small molecule antagonists of the estrogen related receptor signaling pathway with the pleiotropic PPARgamma coactivator (PGC) from Tox21 10K library (AID 1224841; call rule not given here; also: actives are mostly falling curves and most rising ones were filed inactive; nearly all actives have a fitted effect of over 50% in size)
Outline: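 Luminescence read-out (One-Glo luciferase reagent, 30 min at room temperature) from PGC/ERR cells exposed to DMSO-dissolved test compounds for 18 h at 37 C; cells, 2,000 per well, had been preincubated 6 h before compound transfer.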

[8] = qHTS assay to identify small molecule agonists of the estrogen related receptor signaling pathway with the pleiotropic PPARgamma coactivator (PGC) from Tox21 10K library (AID 1224842); also: nearly all actives have a fitted effect of over 15% in size
Outline: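 Luminescence from One-Glo (30 min, room temperature) measured after PGC/ERR cells had 18 h at 37 C with pinned compound (23 nL in DMSO). Cells had been seeded at 2,000 per well and pre-incubated 6 h.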

[9] = biological target: Thyrotropin receptor (Homo sapiens) (UniProt P16473); assay: qHTS assay to identify small molecule agonists of the thyroid stimulating hormone receptor (TSHR) signaling pathway (AID 1224843; calls by dose curve; also: nearly all actives have a fitted effect of over 45% in size)
Outline: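 A cell-based cAMP HTRF format was run in TSHR-transfected HEK293 cells, 800 per well. Treatment: 30 min, room temperature. Detection: 1 h with labelled cAMP and anti-cAMP cryptate. Concentration-response over 15 points, three replicates.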

[10] = qHTS assay to identify small molecule agonists of the hypoxia (HIF-1) signaling pathway - cell viability counter screen (AID 1224844; calls by dose curve; also: nearly all actives have a fitted effect of over 50% in size)
Outline: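 CellTiter-Glo luminescence read-out, 30 min RT, taken in the same wells as the beta-lactamase HRE reporter assay; HRE-bla ME-180 cells, 0.5% dialyzed FBS, 17 hr compound treatment at 37C, 5% CO2.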

[11] = qHTS assay to identify small molecule agonists of H2AX (AID 1224845; active = well fitted activation curve with a large enough effect in the signal ratio in the repeat runs, not every such curve was filed as active; the % refers to the signal ratio)
Outline: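 Phospho-H2AX Ser139 measured by HTRF (ex 320 nm; em 665 and 620 nm) after 24 hr antibody incubation. Compounds, 15 concentrations, 0.76% DMSO, were applied to CHO-K1 cells for 3hr at 37C before lysis.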

[12] = qHTS assay to identify small molecule agonists of H2AX - cell viability counter screen (AID 1224847; calls by dose curve; also: top concentration of the series differs between compounds; nearly all actives have a fitted effect of over 30% in size)
Outline: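 Wild-type CHO-K1 cells (10% FBS medium) were plated overnight at 37C, exposed to compounds at 15 concentrations for 3 hr at 37C (0.76% DMSO final), and viability was read as CellTiter-Glo luminescence after 30 min at room temperature.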

[13] = qHTS assay to identify small molecule antagonists of the estrogen related receptor (ERR) signaling pathway from Tox21 library (AID 1224848); also: nearly all actives have a fitted effect of over 50% in size
Outline: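 ERR cell line, 2,000 cells/well. 6 h settle, then compound (DMSO) added; 18 h at 37 C; ONE-Glo luminescence after 30 min RT.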

[14] = qHTS assay to identify small molecule agonists of the estrogen related receptor (ERR) signaling pathway from Tox21 library (AID 1224849; calls by dose curve; also: nearly all actives have a fitted effect of over 15% in size); settings: ERR reporter cell line, ONE-Glo luciferase, 18 h; at 92.4 µM (top of the series) unless noted
Outline: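 Luminescence readout (ONE-Glo, 30 min RT) after 18 h compound exposure at 37 C of NTP-supplied ERR reporter cells; cells were plated 6 h before compound addition by pin tool.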

[15] = qHTS RealTime-Glo MT Cell Viability Assay in HepG2 cells - 24 hour (AID 1224867); also: nearly all actives have a fitted effect of over 50% in size
Outline: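 Compound treatment began 5 h after plating HepG2 cells (600/well) with NanoLuc luciferase and prosubstrate. Plates stayed at 37 C for 40 h; luminescence was captured at six time points, 0 h through 40 h.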

[16] = qHTS RealTime-Glo MT Cell Viability Assay in HEK293 cells - 32 hour (AID 1224868)
Outline: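 Quantitative high-throughput screen of the Tox21 10K library in HEK293: cells and RealTime-Glo reagents plated together, compound added at 5 h, luminescence monitored through 40 h at 37 C.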

[17] = A CellTox Green Cytotoxicity Assay to monitor cytotoxicity in HEK293 cells - 0 hour (AID 1224869); also: nearly all actives have a fitted effect of over 50% in size
Outline: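 Read-out: fluorescence of a cell-impermeant cyanine dye staining DNA of dead cells, proportional to cytotoxicity. HEK293, 600 cells/well with reagent, compound (23 nL DMSO) added after 5 h; reads at 0, 8, 16, 24, 32, 40 h.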

[18] = qHTS RealTime-Glo MT Cell Viability Assay in HepG2 cells - 40 hour (AID 1224870); also: nearly all actives have a fitted effect of over 50% in size
Outline: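 Real-time viability: cells seeded at 600 per well together with NanoLuc and cell-permeant prosubstrate, compounds added after 5 h incubation. Luminescence tracked at 0, 8, 16, 24, 32 and 40 h of exposure.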

[19] = biological target: Nuclear receptor subfamily 1 group I member 3 (Homo sapiens) (UniProt Q14994); assay: qHTS assay to identify small molecule agonists of the constitutive androstane receptor (CAR) signaling pathway (AID 1224839);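 also: HepG2 cells stably carrying human CAR and a CYP2B6 luciferase reporter; nearly all actives have a fitted effect of over 15% in size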
Outline: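 HepG2 cells stably expressing hCAR and a CYP2B6-2.2kb luciferase reporter were treated with compounds at 15 concentrations plus 0.75 uM PK11195 (final) for 24 h at 37 C; luminescence was read after ONE-Glo addition.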

[20] = qHTS assay to identify small molecule agonists of the hypoxia (HIF-1) signaling pathway (AID 1224846; active = well fitted activation curve with a large enough effect in the signal ratio in the repeat runs, not every such curve was filed as active; the % refers to the signal ratio)
Outline: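 Beta-lactamase FRET read-out (CCF4-AM substrate) from ME-180 cells carrying an HRE-driven bla reporter, after 17 hrs compound exposure at 37C/5% CO2. Cells were seeded at 2,000 per well in 0.5% dialyzed FBS medium and preincubated 5 hrs.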
% is scaled to controls: 0 for no effect and ±100 for the full control effect.

Chain of Luciferin 4-monooxygenase (Photinus pyralis) (P08659 whole entry, looked up): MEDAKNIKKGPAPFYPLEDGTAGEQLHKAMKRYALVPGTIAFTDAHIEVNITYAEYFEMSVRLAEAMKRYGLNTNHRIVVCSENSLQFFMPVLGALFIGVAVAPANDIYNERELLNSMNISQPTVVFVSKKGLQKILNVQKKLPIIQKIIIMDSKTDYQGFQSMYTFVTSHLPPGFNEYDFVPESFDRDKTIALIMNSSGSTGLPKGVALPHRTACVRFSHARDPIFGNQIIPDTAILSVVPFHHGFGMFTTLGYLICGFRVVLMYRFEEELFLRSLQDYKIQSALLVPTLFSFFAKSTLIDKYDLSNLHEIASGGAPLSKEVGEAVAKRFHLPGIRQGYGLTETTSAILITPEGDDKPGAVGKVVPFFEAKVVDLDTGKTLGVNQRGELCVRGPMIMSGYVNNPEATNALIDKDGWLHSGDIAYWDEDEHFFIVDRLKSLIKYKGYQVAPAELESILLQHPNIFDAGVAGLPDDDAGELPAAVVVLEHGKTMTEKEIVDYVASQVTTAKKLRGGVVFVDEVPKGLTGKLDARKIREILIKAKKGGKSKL
Chain of Thyrotropin receptor (Homo sapiens) (P16473 whole entry, looked up): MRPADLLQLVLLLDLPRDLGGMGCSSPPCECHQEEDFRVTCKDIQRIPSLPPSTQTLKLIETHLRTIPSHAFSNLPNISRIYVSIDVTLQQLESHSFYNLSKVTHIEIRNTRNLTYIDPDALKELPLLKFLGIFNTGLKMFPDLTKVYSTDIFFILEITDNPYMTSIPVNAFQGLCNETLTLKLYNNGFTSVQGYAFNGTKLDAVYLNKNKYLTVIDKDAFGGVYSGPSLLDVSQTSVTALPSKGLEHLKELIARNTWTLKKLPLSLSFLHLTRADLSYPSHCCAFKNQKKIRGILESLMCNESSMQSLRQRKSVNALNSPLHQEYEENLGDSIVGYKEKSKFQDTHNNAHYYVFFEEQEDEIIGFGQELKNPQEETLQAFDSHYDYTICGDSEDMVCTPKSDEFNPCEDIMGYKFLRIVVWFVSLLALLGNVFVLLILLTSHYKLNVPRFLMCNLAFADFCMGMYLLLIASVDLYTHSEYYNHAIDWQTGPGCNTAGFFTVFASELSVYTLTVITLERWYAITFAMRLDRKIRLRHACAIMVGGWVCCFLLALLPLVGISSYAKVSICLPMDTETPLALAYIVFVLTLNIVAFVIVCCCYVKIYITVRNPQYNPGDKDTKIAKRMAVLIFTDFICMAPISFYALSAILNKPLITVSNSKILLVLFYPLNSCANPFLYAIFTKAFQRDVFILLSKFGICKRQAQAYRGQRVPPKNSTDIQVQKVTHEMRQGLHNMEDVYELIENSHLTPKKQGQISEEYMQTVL
Chain of Nuclear receptor subfamily 1 group I member 3 (Homo sapiens) (Q14994 whole entry, looked up): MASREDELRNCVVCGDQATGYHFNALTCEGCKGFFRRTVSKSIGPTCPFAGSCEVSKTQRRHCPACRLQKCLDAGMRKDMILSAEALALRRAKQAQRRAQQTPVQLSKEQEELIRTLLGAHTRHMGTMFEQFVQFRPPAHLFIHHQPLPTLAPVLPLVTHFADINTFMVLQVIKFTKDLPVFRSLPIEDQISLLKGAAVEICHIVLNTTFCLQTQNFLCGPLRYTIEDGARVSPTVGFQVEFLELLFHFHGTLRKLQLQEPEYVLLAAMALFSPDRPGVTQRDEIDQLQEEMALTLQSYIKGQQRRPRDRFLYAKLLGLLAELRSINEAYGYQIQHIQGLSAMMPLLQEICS

NC(=O)Nc1ccccc1
inactive: Potency [1] | Potency [2] | Potency [3] | Potency [4] | Potency [5] | Potency [6] | Potency [7] | outcome [8] | Potency [9] | Potency [10] | outcome [11] | Potency [12] | Potency [13] | activity change, positive = activation [14] 8.88% | Potency [15] | Potency [16] | Potency [17] | Potency [18]

Nc1ccccc1S(=O)(=O)O
inactive: Potency [1] | Potency [2] | Potency [3] | Potency [4] | Potency [5] | Potency [19] | Potency [6] | Potency [7] | outcome [8] | Potency [10] | outcome [11] | Potency [12] | Potency [13] | Potency [15] | Potency [16] | Potency [17]

CCN1CCC[C@H]1CNC(=O)c1c(O)c(Cl)cc(Cl)c1OC
inactive: Potency [1] | Potency [2] | Potency [3] | Potency [4] | Potency [5] | Potency [19] | Potency [6] | Potency [10] | outcome [11] | Potency [12] | Potency [15] | Potency [16] | Potency [17] | Potency [18]

OCCCC1CCCCC1
inactive: Potency [1] | Potency [2] | Potency [3] | Potency [4] | Potency [5] | Potency [19] | Potency [7] | outcome [8] | Potency [9] | Potency [10] | outcome [11] | outcome [20] | Potency [12] | Potency [13] | activity change, positive = activation [14] -0.619% | Potency [15] | Potency [16] | Potency [18]

O=C1OC(=O)C2CCCCC12 (stereo not drawn)
inactive: Potency [1] | Potency [2] | Potency [3] | Potency [4] | Potency [5] | Potency [19] | Potency [7] | outcome [8] | Potency [10] | outcome [11] | outcome [20] | Potency [12] | Potency [13] | Potency [15] | Potency [16] | Potency [17] | Potency [18]

CC(C)NCCCC1(C(N)=O)c2ccccc2-c2ccccc21
inactive: Potency [1] | Potency [2] | Potency [3] | Potency [4] | Potency [5] | Potency [19] | Potency [7] | outcome [8] | Potency [9] | Potency [10] | outcome [11] | outcome [20] | Potency [12] | Potency [13] | activity change, positive = activation [14] 9.55% [at 42.5 µM] | Potency [15] | Potency [16] | Potency [17] | Potency [18]

OC(CCN1CCCCC1)(c1ccccc1)C1CC2C=CC1C2 (stereo not drawn)
inactive: Potency [1] | Potency [2] | Potency [3] | Potency [4] | Potency [5] | Potency [19] | Potency [6] | Potency [10] | outcome [11] | Potency [12] | Potency [15] | Potency [16] | Potency [17] | Potency [18]

O=c1cc(CO)occ1O
inactive: Potency [1] | Potency [2] | Potency [3] | Potency [4] | Potency [5] | Potency [19] | Potency [7] | outcome [8] | Potency [9] | Potency [10] | outcome [11] | outcome [20] | Potency [12] | Potency [13] | activity change, positive = activation [14] 3.24% [at 42.5 µM] | Potency [15] | Potency [16] | Potency [17] | Potency [18]

CCN1CCC[C@H]1CNC(=O)c1cc(S(N)(=O)=O)ccc1OC
inactive: Potency [1] | Potency [2] | Potency [3] | Potency [4] | Potency [5] | Potency [19] | Potency [6] | Potency [9] | Potency [10] | outcome [11] | Potency [12] | Potency [15] | Potency [16] | Potency [17] | Potency [18]

Oc1ccc(C2CNCCc3c2cc(O)c(O)c3Cl)cc1 (stereo not drawn)
inactive: Potency [1] | Potency [2] | Potency [3] | Potency [4] | Potency [5] | Potency [19] | Potency [6] | Potency [9] | Potency [10] | outcome [20] | Potency [12] | Potency [15] | Potency [16] | Potency [17] | Potency [18]

CCCCOCCOCCOCCCC
inactive: Potency [1] | Potency [2] | Potency [3] | Potency [4] | Potency [5] | Potency [6] | Potency [7] | outcome [8] | Potency [9] | Potency [10] | outcome [11] | Potency [12] | Potency [13] | activity change, positive = activation [14] 0.577% | Potency [15] | Potency [16] | Potency [17] | Potency [18]
